Source: the supplement of paper PMC8728848
About 410 targets per protein were measured; listed, in parts, are those with the strongest signals and a random draw of the rest.

Assays:
Test in all cases: glycan array binding signal (z-score within array); higher = stronger binding
Settings in all cases: glycan notation: IUPAC condensed, linker removed
Fuc(a1-2)Gal = target: Fuc(a1-2)Gal
Summary of the method: (§1)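 The binding signal is a Z-score computed within each array. Data were drawn from 3228 arrays in the Consortium for Functional Glycomics database, restricted to those with a known protein sequence. Scores were averaged over arrays of the same protein sequence at different concentrations or buffers, and over linkers, and negative values can be taken as non-binding.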

[1] = target: Fuc(a1-2)Gal(b1-3)GlcNAc6S
Summary of the method: as §1

[2] = target: Fuc(a1-2)Gal6S(b1-3)GlcNAc
Summary of the method: as §1

[3] = target: Fuc(a1-2)[Gal(a1-3)]Gal(b1-3)GlcNAc
Summary of the method: as §1

[4] = target: Fuc(a1-2)[Gal(a1-3)]Gal(b1-3)GlcNAc(b1-3)GalNAc
Summary of the method: as §1

[5] = target: Fuc(a1-2)[Gal(a1-3)]Gal(b1-4)[Fuc(a1-3)]Glc
Summary of the method: as §1

[6] = target: Fuc(a1-2)[GalNAc(a1-3)]Gal(b1-4)GlcNAc(b1-2)Man(a1-3)[GalNAc(a1-3)[Fuc(a1-2)]Gal(b1-4)GlcNAc(b1-2)Man(a1-6)]Man(b1-4)GlcNAc(b1-4)GlcNAc
Summary of the method: as §1

[7] = target: Fuc(a1-3)[Gal(b1-4)]GlcNAc(b1-2)Man(a1-3)[Fuc(a1-3)[Gal(b1-4)]GlcNAc(b1-2)Man(a1-6)]Man(b1-4)GlcNAc(b1-4)[Fuc(a1-6)]GlcNAc
Summary of the method: as §1

[8] = target: Fuc(a1-3)[Gal3S(b1-4)]Glc6S
Summary of the method: as §1

Fuc(a1-4)GlcNAc = target: Fuc(a1-4)GlcNAc
Summary of the method: as §1

Gal(a1-4)Gal(b1-4)GlcNAc = target: Gal(a1-4)Gal(b1-4)GlcNAc
Summary of the method: as §1

[9] = target: Gal(a1-4)Gal(b1-4)GlcNAc(b1-3)Gal(b1-4)Glc
Summary of the method: as §1

[10] = target: Gal(b1-3)GlcNAc(b1-3)Gal(b1-4)GlcNAc(b1-3)Gal(b1-4)GlcNAc(b1-2)[Gal(b1-3)GlcNAc(b1-3)Gal(b1-4)GlcNAc(b1-3)Gal(b1-4)GlcNAc(b1-6)]Man(a1-6)[Gal(b1-3)GlcNAc(b1-3)Gal(b1-4)GlcNAc(b1-3)Gal(b1-4)GlcNAc(b1-2)Man(a1-3)]Man(b1-4)GlcNAc(b1-4)[Fuc(a1-6)]GlcNAc
Summary of the method: as §1

[11] = target: Gal(b1-3)GlcNAc(b1-3)Gal(b1-4)[Fuc(a1-3)]GlcNAc(b1-6)[Gal(b1-3)GlcNAc(b1-3)]Gal(b1-4)Glc
Summary of the method: as §1

[12] = target: Gal(b1-3)GlcNAc(b1-6)Gal(b1-4)GlcNAc
Summary of the method: as §1

[13] = target: Gal(b1-3)[GlcNAc(b1-6)]GalNAc
Summary of the method: as §1

[14] = target: Gal(b1-3)[Neu5Ac(a2-6)]GlcNAc(b1-6)Gal(b1-4)Glc
Summary of the method: as §1

[15] = target: Gal(b1-4)GlcNAc(b1-2)Man(a1-3)[Gal(b1-4)GlcNAc(b1-2)Man(a1-6)]Man(b1-4)GlcNAc(b1-4)GlcNAc
Summary of the method: as §1

[16] = target: Gal(b1-4)GlcNAc(b1-2)Man(a1-6)[GlcNAc(b1-2)Man(a1-3)]Man(b1-4)GlcNAc(b1-4)GlcNAc
Summary of the method: as §1

[17] = target: Gal(b1-4)GlcNAc(b1-3)Gal(b1-4)GlcNAc(b1-2)[Gal(b1-4)GlcNAc(b1-3)Gal(b1-4)GlcNAc(b1-6)]Man(a1-6)[Gal(b1-4)GlcNAc(b1-3)Gal(b1-4)GlcNAc(b1-2)Man(a1-3)]Man(b1-4)GlcNAc(b1-4)GlcNAc
Summary of the method: as §1

[18] = target: Gal(b1-4)GlcNAc(b1-3)Gal(b1-4)GlcNAc(b1-3)Gal(b1-4)GlcNAc(b1-3)Gal(b1-4)GlcNAc(b1-2)Man(a1-3)[Gal(b1-4)GlcNAc(b1-3)Gal(b1-4)GlcNAc(b1-3)Gal(b1-4)GlcNAc(b1-3)Gal(b1-4)GlcNAc(b1-2)Man(a1-6)]Man(b1-4)GlcNAc(b1-4)GlcNAc
Summary of the method: as §1

[19] = target: Gal(b1-4)GlcNAc(b1-3)Gal(b1-4)GlcNAc(b1-3)Gal(b1-4)GlcNAc(b1-3)Gal(b1-4)GlcNAc(b1-2)Man(a1-3)[Gal(b1-4)GlcNAc(b1-3)Gal(b1-4)GlcNAc(b1-3)Gal(b1-4)GlcNAc(b1-3)Gal(b1-4)GlcNAc(b1-2)Man(a1-6)]Man(b1-4)GlcNAc(b1-4)[Fuc(a1-6)]GlcNAc
Summary of the method: as §1

[20] = target: Gal3S(b1-3)[Fuc(a1-4)]GlcNAc
Summary of the method: as §1

[21] = target: Gal3S(b1-4)[Fuc(a1-3)]GlcNAc6S
Summary of the method: as §1

Gal4S(b1-4)GlcNAc = target: Gal4S(b1-4)GlcNAc
Summary of the method: as §1

Gal6S(b1-3)GlcNAc6S = target: Gal6S(b1-3)GlcNAc6S
Summary of the method: as §1

Gal6S(b1-4)Glc = target: Gal6S(b1-4)Glc
Summary of the method: as §1

Gal6S(b1-4)GlcNAc6S = target: Gal6S(b1-4)GlcNAc6S
Summary of the method: as §1

GalNAc(b1-3)Gal = target: GalNAc(b1-3)Gal
Summary of the method: as §1

[22] = target: GalNAc(b1-3)Gal(a1-6)Gal(b1-4)Glc
Summary of the method: as §1

Glc(a1-6)Glc(a1-6)Glc = target: Glc(a1-6)Glc(a1-6)Glc
Summary of the method: as §1

[23] = target: GlcNAc(a1-4)Gal(b1-4)GalNAc
Summary of the method: as §1

[24] = target: GlcNAc(b1-2)Man(a1-3)[GlcNAc(b1-2)Man(a1-6)]Man(b1-4)GlcNAc(b1-4)GlcNAc
Summary of the method: as §1

[25] = target: GlcNAc(b1-2)Man(a1-3)[GlcNAc(b1-4)][GlcNAc(b1-2)Man(a1-6)]Man(b1-4)GlcNAc(b1-4)GlcNAc
Summary of the method: as §1

[26] = target: GlcNAc(b1-2)Man(a1-3)[GlcNAc(b1-4)][GlcNAc(b1-2)Man(a1-6)]Man(b1-4)GlcNAc(b1-4)[Fuc(a1-6)]GlcNAc
Summary of the method: as §1

[27] = target: GlcNAc(b1-2)[GlcNAc(b1-4)]Man(a1-3)[GlcNAc(b1-2)Man(a1-6)]Man(b1-4)GlcNAc(b1-4)GlcNAc
Summary of the method: as §1

[28] = target: GlcNAc(b1-2)[GlcNAc(b1-6)]Man(a1-6)[GlcNAc(b1-2)Man(a1-3)]Man(b1-4)GlcNAc(b1-4)GlcNAc
Summary of the method: as §1

[29] = target: GlcNAc(b1-2)[GlcNAc(b1-6)]Man(a1-6)[GlcNAc(b1-2)Man(a1-3)]Man(b1-4)GlcNAc(b1-4)[Fuc(a1-6)]GlcNAc
Summary of the method: as §1

GlcNAc(b1-3)Gal(b1-4)Glc = target: GlcNAc(b1-3)Gal(b1-4)Glc
Summary of the method: as §1

[30] = target: GlcNAc(b1-3)Gal(b1-4)GlcNAc(b1-3)[GlcNAc(b1-3)Gal(b1-4)GlcNAc(b1-3)]GalNAc
Summary of the method: as §1

Kdn(a2-6)Gal(b1-4)GlcNAc = target: Kdn(a2-6)Gal(b1-4)GlcNAc
Summary of the method: as §1

[31] = target: Neu5Ac(a2-3)Gal(b1-3)GalNAc(b1-4)[Neu5Ac(a2-3)]Gal(b1-4)Glc
Summary of the method: as §1

[32] = target: Neu5Ac(a2-3)Gal(b1-3)[Fuc(a1-4)]GlcNAc
Summary of the method: as §1

[33] = target: Neu5Ac(a2-3)Gal(b1-4)GlcNAc(b1-2)Man(a1-3)[GlcNAc(b1-4)][Neu5Ac(a2-3)Gal(b1-4)GlcNAc(b1-2)Man(a1-6)]Man(b1-4)GlcNAc(b1-4)GlcNAc
Summary of the method: as §1

[34] = target: Neu5Ac(a2-3)Gal(b1-4)[Fuc(a1-3)]GlcNAc(b1-3)GalNAc
Summary of the method: as §1

[35] = target: Neu5Ac(a2-3)GalNAc(b1-4)GlcNAc
Summary of the method: as §1

[36] = target: Neu5Ac(a2-6)Gal(b1-4)GlcNAc(b1-2)Man(a1-3)[GlcNAc(b1-2)Man(a1-6)]Man(b1-4)GlcNAc(b1-4)GlcNAc
Summary of the method: as §1

[37] = target: Neu5Ac(a2-6)Gal(b1-4)GlcNAc(b1-2)Man(a1-6)[GlcNAc(b1-2)Man(a1-3)]Man(b1-4)GlcNAc(b1-4)GlcNAc
Summary of the method: as §1

[38] = target: Neu5Ac(a2-6)Gal(b1-4)GlcNAc(b1-2)[Neu5Ac(a2-6)Gal(b1-4)GlcNAc(b1-4)]Man(a1-3)[GlcNAc(b1-4)][Neu5Ac(a2-6)Gal(b1-4)GlcNAc(b1-2)[Neu5Ac(a2-6)Gal(b1-4)GlcNAc(b1-6)]Man(a1-6)]Man(b1-4)GlcNAc(b1-4)GlcNAc
Summary of the method: as §1

[39] = target: Neu5Ac(a2-6)Gal(b1-4)GlcNAc(b1-6)[Gal(b1-3)]GalNAc
Summary of the method: as §1

[40] = target: Neu5Ac(a2-8)Neu5Ac(a2-8)Neu5Ac(a2-3)Gal(b1-4)Glc
Summary of the method: as §1

Neu5Ac(b2-6)GalNAc = target: Neu5Ac(b2-6)GalNAc
Summary of the method: as §1

B1: LSECtin (Homo sapiens), Q6UXB4 (protein)
chain: MDTTRYSKWGGSSEEVPGGPWGRWVHWSRRPLFLALAVLVTTVLWAVILSILLSKASTERAALLDGHDLLRTNASKQTAALGALKEEVGDCHSCCSGTQAQLQTTRAELGEAQAKLMEQESALRELRERVTQGLAEAGRGREDVRTELFRALEAVRLQNNSCEPCPTSWLSFEGSCYFFSVPKTTWAAAQDHCADASAHLVIVGGLDEQGFLTRNTRGRGYWLGLRAVRHLGKVQGYQWVDGVSLSFSHWNQGEPNDAWGRENCVMMLHTGLWNDAPCDSEKDGWICEKRHNC
glycan array binding signal (z-score) (Fuc(a1-2)Gal): -0.224
glycan array binding signal (z-score) [1]: -0.125
glycan array binding signal (z-score) [2]: -0.129
glycan array binding signal (z-score) [3]: -0.157
glycan array binding signal (z-score) [4]: -0.129
glycan array binding signal (z-score) [5]: -0.135
glycan array binding signal (z-score) [6]: 2.77
glycan array binding signal (z-score) [7]: -0.124
glycan array binding signal (z-score) [8]: 4.05
glycan array binding signal (z-score) (Fuc(a1-4)GlcNAc): -0.206
glycan array binding signal (z-score) (Gal(a1-4)Gal(b1-4)GlcNAc): 0.114
glycan array binding signal (z-score) [9]: -0.084
glycan array binding signal (z-score) [10]: -0.127
glycan array binding signal (z-score) [11]: -0.13
glycan array binding signal (z-score) [12]: -0.137
glycan array binding signal (z-score) [13]: 0.004
glycan array binding signal (z-score) [14]: -0.085
glycan array binding signal (z-score) [15]: -0.21
glycan array binding signal (z-score) [16]: 5.9
glycan array binding signal (z-score) [17]: -0.139
glycan array binding signal (z-score) [18]: -0.133
glycan array binding signal (z-score) [19]: -0.123
glycan array binding signal (z-score) [20]: -0.158
glycan array binding signal (z-score) [21]: -0.133
glycan array binding signal (z-score) (Gal4S(b1-4)GlcNAc): -0.143
glycan array binding signal (z-score) (Gal6S(b1-3)GlcNAc6S): -0.136
glycan array binding signal (z-score) (Gal6S(b1-4)Glc): -0.141
glycan array binding signal (z-score) (Gal6S(b1-4)GlcNAc6S): -0.109
glycan array binding signal (z-score) (GalNAc(b1-3)Gal): -0.182
glycan array binding signal (z-score) [22]: -0.134
glycan array binding signal (z-score) (Glc(a1-6)Glc(a1-6)Glc): -0.232
glycan array binding signal (z-score) [23]: 3.23
glycan array binding signal (z-score) [24]: 6.75
glycan array binding signal (z-score) [25]: 6.57
glycan array binding signal (z-score) [26]: 6.3
glycan array binding signal (z-score) [27]: 3.06
glycan array binding signal (z-score) [28]: 7.17
glycan array binding signal (z-score) [29]: 9.94
glycan array binding signal (z-score) (GlcNAc(b1-3)Gal(b1-4)Glc): -0.109
glycan array binding signal (z-score) [30]: -0.126
glycan array binding signal (z-score) (Kdn(a2-6)Gal(b1-4)GlcNAc): -0.149
glycan array binding signal (z-score) [31]: -0.231
glycan array binding signal (z-score) [32]: -0.079
glycan array binding signal (z-score) [33]: -0.14
glycan array binding signal (z-score) [34]: 4.08
glycan array binding signal (z-score) [35]: -0.22
glycan array binding signal (z-score) [36]: 0.942
glycan array binding signal (z-score) [37]: 5.06
glycan array binding signal (z-score) [38]: -0.133
glycan array binding signal (z-score) [39]: -0.137
glycan array binding signal (z-score) [40]: -0.117
glycan array binding signal (z-score) (Neu5Ac(b2-6)GalNAc): -0.124
